# From PubChem BioAssay (NCI)
# This is part of a sample that, as a whole, favours compounds with a hit. Of some 83,000 tested, about 20% had one in any assay.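 Testing used 96-well plates and a 48-hour single-concentration exposure. Example: -40 means 40% of the starting cells died.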 A number with no mark means an inactive call. Activity calls are given as the source filed them.
# System: RPMI-8226 leukemia
# Experiment: NCI-60 one-dose screen, 48 h (100 = growth as untreated, 0 = no growth, -100 = all killed)
# Conditions: 10 µM unless noted
# Description: Growth inhibition of the RPMI-8226 human tumor cell line is measured as a screen for anti-cancer activity. Cells are grown in 96 well plates and exposed to the test compound for 48 hours. Compounds are tested at a single concentration, which is 10^-5 M for most compounds. The reported endpoint is percent growth (GI% or GIPRCNT), where numbers from 0 - 100% represent growth inhibition, and numbers from -100% - 0 represent cell death. For example, a value of 40 represents 60% growth inhibition. A value of 0 means no net growth occurred over the course of the experiment. A value of -40 indicates 40% of cells at the beginning of the experiment died by the end of the experiment. A value of -100 means all cells are dead at the end of the experiment.
# NCI-60 Human Tumor Cell Lines Screen was performed using the standard one-dose NCI protocol, which is described in more detail at https://dtp.cancer.gov/discovery_development/nci-60/default.htm.
# Compounds with GIPRCNT values below 10 were considered active. Activity score was based on GIPRCNT using the following formula: […]
# Score is 0 for GIPRCNT values of 100 or above, 50 for GIPRCNT values of 0, and 100 for GIPRCNT values of -100.
row,Structure (SMILES),growth
1,CCN1C(=S)N(CC)C2C1NN=C1SC(c3ccccc3)=CC(=O)N12 (stereo not given),107%
2,O=C(CSc1nc2sc3c(c2c(=O)n1-c1ccc(Cl)cc1)CCCC3)NNC(=O)Nc1cccc(C(F)(F)F)c1,-7.39% (active)
3,CC(C)(C)Nc1nc2c(OCCc3ccccc3)cccn2c1-c1ccc(O)cc1,19%
4,CCOC(=O)c1sc(NCC(=O)Nc2cccc([N+](=O)[O-])c2)c(C(=O)OCC)c1C,-31.6% (active)
5,Nc1cc(-c2c[nH]c3ccccc23)nc2cc(-c3c[nH]c4ccccc34)nn12,35.9%
6,C#Cc1nc(C2=C(C)/C(=N/OCc3ccccc3)CC2)cs1,-44.1% (active)
7,O=C1Nc2ccccc2Oc2ccc(S(=O)(=O)CC3CO3)cc21 (stereo not given),44.9%
8,Nc1nc(N)c2c(n1)NC(c1ccc(C(F)(F)F)cc1)CC(c1ccc(Nc3nc(NCCO)nc(Nc4ccc(Cl)cc4)n3)cc1)=N2 (stereo not given),-36.9% (active)
9,CS(=O)(=O)c1ccc(-c2nc3ccccn3c2/C=N/Nc2nc(-c3ccc(Cl)cc3)cs2)cc1,82.2%
10,N[C@@H](Cc1cn(-c2ccnc3ccccc23)nn1)C(=O)O,106%
11,O=C(NNc1nc2cc(F)ccc2n2c(CN3CC4(COC4)C3)ccc12)c1cnccn1,22%
12,COc1cccc(N2CCN(c3ncnc4c3[nH]c3ccc(F)cc34)C[C@@H]2C)c1,-34.7% (active)
13,Cc1ccccc1NC(=O)/C=C/c1ccc(OCCOc2ccc3c(C)cc(=O)oc3c2)cc1,94%
14,CS(=O)(=O)c1ccc(-c2nc3ccccn3c2-c2nc3ccc([N+](=O)[O-])cc3[nH]2)cc1,95.1%
15,COc1cc(OC)c(C2SCC(=O)N2Nc2ncnc3ccccc23)cc1OC (stereo not given),115%
16,O=C(N/N=C/c1ccc[nH]1)c1[nH]c2ccc(Br)cc2c1-c1ccccc1,-1.05% (active)
17,CCOC(=O)c1c(Nc2ccccc2)nn2c(-c3ccco3)c(C#N)cnc12,79.3%
18,CCOC(=O)c1c(Nc2ccccc2)nn2c(N)c(C#N)c(-c3ccccc3)nc12,68.8%
19,CN(C)CCCNc1c2ccc(Cl)cc2nc2c1oc1ccc(Cl)cc12,-27.2% (active)
20,CS(=O)(=O)c1ccc(-n2cc(/C=C/C(=O)c3ccc(NC(=O)CO[N+](=O)[O-])cc3)c(-c3ccc(Cl)cc3)n2)cc1,108%

row,Structure (SMILES),growth
1,COc1ccc(/C=C2\SC(=Nc3cc(C)[nH]n3)NC2=O)cc1,88.2%
2,CC(C)(C)Nc1nc2c(OCCc3ccccc3)cccn2c1-c1ccccc1Cl,-25.8% (active)
3,COc1cc2nc(-c3ccc(C)cc3)cc(OCCCNCC3CCCO3)c2cc1OC (stereo not given),24.1%
4,C/C(=C(/c1ccc(Cl)cc1)c1ccc(OCCN)cc1)c1ccc(C)cc1,96.5%
5,CCN1CCN(/C(=N\c2sc(-c3ccccc3)nc2-c2ccccc2)c2ccccc2)CC1,57.7%
6,COc1ccc(NC2=CC(=O)C(C)=C(C)C2=O)cc1,73.3%
7,C#Cc1nc(C2=C(C)C(=O)/C(=N/OC(C)=O)C2)cs1,32.3%
8,NS(=O)(=O)c1cccc(Nc2nc(SCC(=O)c3ccc([N+](=O)[O-])cc3)nc3ccccc23)c1,-9.57% (active)
9,C=C1CC[C@H]2[C@@](C)(CCC3OC(c4ccc(OCc5cn(C6CC(OC(C)=O)C(OC(C)=O)C(COC(C)=O)O6)nn5)cc4)OC[C@]32C)[C@@H]1/C=C/C1=CCOC1=O (stereo not given in full),41.2%
10,Cn1cc(-c2cc(N)n3nc(-c4cn(C)c5ccc(Cl)cc45)cc3n2)c2cc(Cl)ccc21,88.5%
11,C=CCSc1ccc2c(c1)C(N1CCNCC1)=Nc1ccccc1O2,63.2% [8.25 µM]
12,Clc1ccc2c(NCCCn3ccnc3)c3oc4ccc(Cl)cc4c3nc2c1,82.8%
13,COc1ccc(-n2c(SCC(=O)Nc3ccc(-c4nc5ccccc5[nH]4)cc3)nc3ccccc3c2=O)cc1,-21.2% (active)
14,Oc1c(Cl)cc(Cl)c2ccc(CN3CCCCC3)nc12,38.1%
15,CN(C)CCCOc1c2ccccc2nc2c1oc1ccc(Cl)cc12,-20.8% (active)
16,COc1ccc(-c2nn3c(-c4ccccc4F)nnc3s2)cc1,58%
17,O=C1Nc2ccc(Cl)cc2/C1=C/c1ccc(OCC(=O)c2ccc(Br)cc2)cc1,101%
18,CCOC(=O)c1sc(N)c(C(=O)OCC)c1C,42.3%
19,CCN(CC)c1ccc(C=O)c(OCc2cn(CC(=O)Nc3ccc(Cl)cc3)nn2)c1,57.9%
20,O=C1Nc2cc(Cl)ccc2/C1=C\c1ccc(OCc2ccc([N+](=O)[O-])cc2)cc1,55.6%
